Data as given in PubChem BioAssay (NCI).
Compounds without any hit were thinned out: in the full panel of roughly 83,000, 20% have a hit.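 Cells were grown in 96-well plates and exposed to the test compound at a single concentration for 48 hours; results are reported as percent growth, with values below 10 considered active.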 The source made the active and inactive calls.

Experiments:
Assay in all cases: NCI-60 one-dose screen, 48 h (100 = growth as untreated, 0 = no growth, -100 = all killed)
Conditions in all cases: 10 µM unless noted
NCI-H23 lung = system: NCI-H23 lung
NCI-H226 lung = system: NCI-H226 lung
NCI-H322M lung = system: NCI-H322M lung
HOP-62 NSCLC = system: HOP-62 NSCLC
NCI-H460 lung = system: NCI-H460 lung
HOP-92 NSCLC = system: HOP-92 NSCLC
NCI-H522 lung = system: NCI-H522 lung
A549/ATCC NSCLC = system: A549/ATCC NSCLC
786-0 renal = system: 786-0 renal
COLO 205 colon = system: COLO 205 colon
DU-145 prostate = system: DU-145 prostate
K-562 leukemia = system: K-562 leukemia
MALME-3M melanoma = system: MALME-3M melanoma
MDA-MB-231 breast = system: MDA-MB-231 breast
RXF 393 renal = system: RXF 393 renal
SF-268 CNS = system: SF-268 CNS
SF-295 CNS = system: SF-295 CNS
SF-539 CNS = system: SF-539 CNS
UACC-257 melanoma = system: UACC-257 melanoma
M14 melanoma = system: M14 melanoma

Measured: growth

CCOC(=O)c1nn(-c2ccc(S(N)(=O)=O)cc2)c2nc(C)cc(=O)n12
inactive: NCI-H23 lung 98.5% | NCI-H226 lung 104% | NCI-H322M lung 102% | HOP-62 NSCLC 102% | NCI-H460 lung 109% | HOP-92 NSCLC 95% | NCI-H522 lung 100% | A549/ATCC NSCLC 102% | 786-0 renal 96.5% | COLO 205 colon 114% | DU-145 prostate 108% | K-562 leukemia 102% | MALME-3M melanoma 106% | MDA-MB-231 breast 102% | RXF 393 renal 104% | SF-268 CNS 103% | SF-295 CNS 103% | SF-539 CNS 97.8% | UACC-257 melanoma 112% | M14 melanoma 104%

O=C1/C(=C/c2ccccc2O)CC/C1=C\c1ccccc1O
active: K-562 leukemia 7.41%
inactive: NCI-H23 lung 59.8% | NCI-H226 lung 82.9% | NCI-H322M lung 96.4% | HOP-62 NSCLC 94% | NCI-H460 lung 68.9% | HOP-92 NSCLC 20% | NCI-H522 lung 56% | A549/ATCC NSCLC 93.8% | 786-0 renal 54.3% | COLO 205 colon 107% | DU-145 prostate 46.1% | MALME-3M melanoma 80.4% | MDA-MB-231 breast 44.3% | RXF 393 renal 67.5% | SF-268 CNS 71.3% | SF-295 CNS 98.6% | SF-539 CNS 82.3% | UACC-257 melanoma 86.3% | M14 melanoma 61.3%

CC(=O)c1c(C)nc(SCC(=O)Nc2cccc(O)c2)n1-c1ccc(Cl)cc1
inactive: NCI-H23 lung 94.3% | NCI-H226 lung 107% | NCI-H322M lung 91.2% | HOP-62 NSCLC 105% | NCI-H460 lung 94.5% | HOP-92 NSCLC 100% | NCI-H522 lung 83.9% | A549/ATCC NSCLC 96.2% | 786-0 renal 102% | COLO 205 colon 118% | DU-145 prostate 103% | K-562 leukemia 105% | MALME-3M melanoma 90.8% | MDA-MB-231 breast 82.1% | RXF 393 renal 92% | SF-268 CNS 96.2% | SF-295 CNS 97.4% | SF-539 CNS 105% | UACC-257 melanoma 101% | M14 melanoma 94.4%

COc1ccc(Nc2ncc(Br)c(NCCCNC(=O)C3CCCC3)n2)cc1
active: MDA-MB-231 breast -27.7% | RXF 393 renal -20.9% | SF-539 CNS 2.9%
inactive: NCI-H23 lung 30.3% | NCI-H226 lung 28.5% | NCI-H322M lung 58.5% | HOP-62 NSCLC 22.4% | NCI-H460 lung 23.6% | HOP-92 NSCLC 26% | NCI-H522 lung 65.7% | A549/ATCC NSCLC 38.9% | 786-0 renal 36.3% | COLO 205 colon 21.6% | DU-145 prostate 48.9% | K-562 leukemia 31.2% | MALME-3M melanoma 58.5% | SF-268 CNS 21.6% | SF-295 CNS 39.4% | UACC-257 melanoma 96.5% | M14 melanoma 61.5%

Cc1ccc(/C=C2\COc3ccc(O)cc3C2=O)cc1
inactive: NCI-H23 lung 94.7% | NCI-H226 lung 97.3% | NCI-H322M lung 99.6% | HOP-62 NSCLC 103% | NCI-H460 lung 100% | HOP-92 NSCLC 97.4% | A549/ATCC NSCLC 89.7% | 786-0 renal 86.7% | COLO 205 colon 94.3% | DU-145 prostate 103% | K-562 leukemia 17.9% | MALME-3M melanoma 90.3% | MDA-MB-231 breast 90.7% | RXF 393 renal 96.3% | SF-268 CNS 86.3% | SF-295 CNS 105% | SF-539 CNS 98.7% | UACC-257 melanoma 103% | M14 melanoma 93.1%
active: NCI-H522 lung 4.44%

COc1ccc(-c2noc(C(=O)O)c2-c2cc(OC)c(OC)c(OC)c2)cc1
active: COLO 205 colon 6.75% | SF-539 CNS 3.15%
inactive: NCI-H23 lung 39.9% | NCI-H226 lung 54.1% | NCI-H322M lung 48.9% | HOP-62 NSCLC 36.6% | NCI-H460 lung 14.8% | HOP-92 NSCLC 54.9% | NCI-H522 lung 17.3% | A549/ATCC NSCLC 43.4% | 786-0 renal 33.1% | DU-145 prostate 36.1% | K-562 leukemia 12.6% | MALME-3M melanoma 52.8% | MDA-MB-231 breast 57.1% | RXF 393 renal 21.2% | SF-268 CNS 40.5% | SF-295 CNS 13.5% | UACC-257 melanoma 45.4% | M14 melanoma 11.7%

CC(C)c1ccc(Cc2cnc(NC(=O)c3cc(Br)cs3)s2)cc1
inactive: NCI-H23 lung 47.6% | NCI-H226 lung 24.5% | NCI-H322M lung 45.6% | HOP-62 NSCLC 35.8% | NCI-H460 lung 13.6% | HOP-92 NSCLC 35.7% | A549/ATCC NSCLC 31.4% | 786-0 renal 31.3% | COLO 205 colon 15.4% | DU-145 prostate 38.5% | K-562 leukemia 18.2% | MALME-3M melanoma 31.1% | MDA-MB-231 breast 55.8% | SF-268 CNS 48.2% | UACC-257 melanoma 53.4% | M14 melanoma 15.8%
active: NCI-H522 lung -1.16% | RXF 393 renal -5.08% | SF-295 CNS 9.99% | SF-539 CNS 4.75%

N#Cc1ccc(O)c(C2=NCC(c3cccc(Oc4ccccc4)c3)O2)c1 (stereo not given)
inactive: NCI-H23 lung 41.1% | NCI-H226 lung 45.2% | NCI-H322M lung 41.7% | HOP-92 NSCLC 36.8% | 786-0 renal 26.4% | COLO 205 colon 14.7% | DU-145 prostate 39.4% | MALME-3M melanoma 37.3% | MDA-MB-231 breast 24.6% | RXF 393 renal 61.8% | SF-268 CNS 23.1% | SF-295 CNS 30.9% | SF-539 CNS 23.6%
active: HOP-62 NSCLC 2.94% | NCI-H460 lung 4.55% | NCI-H522 lung -11.9% | A549/ATCC NSCLC -0.648% | K-562 leukemia 7.33% | UACC-257 melanoma 6.96% | M14 melanoma -4.77%

O=C1C(Cl)=C(Nc2ccc(S(=O)(=O)N3CCOCC3)cc2)C(=O)c2ccccc21
inactive: NCI-H23 lung 83.5% | NCI-H226 lung 84.5% | NCI-H322M lung 99.8% | HOP-62 NSCLC 86.3% | NCI-H460 lung 94.9% | HOP-92 NSCLC 25.7% | NCI-H522 lung 21% | A549/ATCC NSCLC 80.8% | 786-0 renal 71% | COLO 205 colon 104% | DU-145 prostate 101% | MALME-3M melanoma 71.6% | MDA-MB-231 breast 31.3% | RXF 393 renal 56.4% | SF-268 CNS 78.3% | SF-295 CNS 99.7% | UACC-257 melanoma 66.4% | M14 melanoma 44.2%
active: K-562 leukemia 6.71% | SF-539 CNS 2.06%

COC(=O)C1Cc2ccccc2CN1C(=O)c1ccc2c(c1)Cc1ccccc1-2 (stereo not given)
inactive: NCI-H23 lung 35.9% [50 µM] | NCI-H226 lung 45.3% [50 µM] | NCI-H322M lung 68.2% [50 µM] | HOP-62 NSCLC 76.6% [50 µM] | NCI-H460 lung 34.4% [50 µM] | HOP-92 NSCLC 48.5% [50 µM] | NCI-H522 lung 18.5% [50 µM] | A549/ATCC NSCLC 27.3% [50 µM] | 786-0 renal 54% [50 µM] | COLO 205 colon 32.2% [50 µM] | DU-145 prostate 59.8% [50 µM] | K-562 leukemia 21.2% [50 µM] | MALME-3M melanoma 17.7% [50 µM] | MDA-MB-231 breast 42.3% [50 µM] | RXF 393 renal 51.2% [50 µM] | SF-268 CNS 49.3% [50 µM] | SF-295 CNS 30.2% [50 µM] | SF-539 CNS 70.1% [50 µM] | UACC-257 melanoma 29% [50 µM] | M14 melanoma 30.9% [50 µM]

C#CCNC(=O)[C@H](CC)[C@H]1CC[C@H](C)[C@H]([C@@H](C)[C@H](O)[C@H](C)C(=O)[C@H](CC)C2O[C@]3(C=CC(=O)[C@]4(CC[C@@](C)([C@H]5CC[C@](O)(CC)[C@H](C)O5)O4)O3)[C@H](C)C[C@@H]2C)O1 (stereo not given in full)
inactive: NCI-H23 lung 42.4% | NCI-H226 lung 57.7% | NCI-H322M lung 53.8% | HOP-62 NSCLC 61.8% | NCI-H460 lung 35.5% | HOP-92 NSCLC 13.2% | NCI-H522 lung 32.3% | A549/ATCC NSCLC 44% | 786-0 renal 70.5% | COLO 205 colon 10.8% | DU-145 prostate 22.6% | MALME-3M melanoma 48.8% | RXF 393 renal 14% | SF-268 CNS 45.9% | SF-295 CNS 43.9% | UACC-257 melanoma 68.1%
active: K-562 leukemia 8.66% | MDA-MB-231 breast -0.208% | SF-539 CNS 6.76% | M14 melanoma -11.9%

O=C(Nc1nc2ccc(C(=O)N3CCN(/C=C/c4ccccc4)CC3)cc2s1)c1ccc(NCCc2ccccc2)c([N+](=O)[O-])c1
inactive: NCI-H23 lung 51% | NCI-H226 lung 62.1% | NCI-H322M lung 82.8% | HOP-62 NSCLC 58.4% | NCI-H460 lung 16.5% | HOP-92 NSCLC 51.8% | NCI-H522 lung 48.3% | A549/ATCC NSCLC 55.2% | 786-0 renal 69.7% | COLO 205 colon 18.5% | DU-145 prostate 70.7% | MDA-MB-231 breast 66% | RXF 393 renal 53.2% | SF-268 CNS 63.2% | SF-295 CNS 45.7% | SF-539 CNS 71.7% | UACC-257 melanoma 37.3% | M14 melanoma 12.9%
active: K-562 leukemia -18.7% | MALME-3M melanoma -0.217%

Nc1n[nH]c2cccc(C#Cc3cccc(NC(=O)c4cc(F)cc(C(F)(F)F)c4)c3)c12
active: K-562 leukemia 9.27%
inactive: NCI-H23 lung 65.8% | NCI-H226 lung 46.6% | NCI-H322M lung 93.9% | HOP-62 NSCLC 95.2% | NCI-H460 lung 77.8% | HOP-92 NSCLC 39.1% | NCI-H522 lung 62.6% | A549/ATCC NSCLC 84.4% | 786-0 renal 86.4% | COLO 205 colon 83.7% | DU-145 prostate 97.9% | MALME-3M melanoma 53% | MDA-MB-231 breast 48.1% | RXF 393 renal 62.8% | SF-268 CNS 73.6% | SF-295 CNS 81.3% | SF-539 CNS 44% | UACC-257 melanoma 88.5% | M14 melanoma 41.9%

Cc1ccc2c(Cn3cc(CSc4nc5ccccc5o4)nn3)cc(=O)oc2c1
inactive: NCI-H23 lung 96.1% | NCI-H226 lung 110% | NCI-H322M lung 104% | HOP-62 NSCLC 105% | NCI-H460 lung 110% | HOP-92 NSCLC 110% | NCI-H522 lung 97.6% | A549/ATCC NSCLC 105% | 786-0 renal 105% | COLO 205 colon 111% | DU-145 prostate 111% | K-562 leukemia 98.4% | MALME-3M melanoma 104% | MDA-MB-231 breast 106% | RXF 393 renal 98.6% | SF-268 CNS 103% | SF-295 CNS 110% | SF-539 CNS 101% | UACC-257 melanoma 104% | M14 melanoma 114%
